Conditions in all cases: concentration: 1 μM, replicates: in singlicate; n = 1
For assay [1], the system named is ACVR1B.
Assay [2] has as its system ACVR1.
The test system of assay [3] is ACVR2A.
For assay [4], the system named is ACVR2B.
The test system of assay [5] is ACVRL1.
The test system of assay [6] is T1, ADCK3.
T1 construct: gene CABC1

Assay [7] concerns ADCK4.
Assay [8] concerns AKT1.
The subject of assay [9] is AKT2.
The test system of assay [10] is AKT3.

Data on 18 molecules can be found in publication PMC5540273 (PLoS ONE, 2017).
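Also: KINOMEscan kinase panel screen.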

`CCCNC(=O)Nc1ccc(Oc2ncnc3ccn(C)c23)cc1`: the “%Inh” value in [1] is recorded as 13%; in assay [2], 0%; in assay [3] it was 2%; in assay [4], 0%; in assay [5], 0%; in [6], 0%. Besides, the “%Inh” value is reported as 0% in assay [7], 7% in [8], 8% in assay [9] and 0% in [10].

For `COc1cc2nccc(Nc3ccc(OCc4ccc(NC(C)=O)cc4)cc3)c2cc1OC.Cl` [GW440135], the “%Inh” value in assay [1] came out at 0%; in [2] it was 25%; in assay [3], 0%; in assay [4] it was 1%; in [5] it was 4%; in [6], 15%. The “%Inh” value in [7] is recorded as 23%; in assay [8], 6%; in [9] it was 0%; in assay [10], 0%.

With `Nc1ncnc2c1ncn2-c1ccc(Cl)cc1` [AH2635], the “%Inh” value was determined as 0% in assay [1]; 3% in [2]; 0% in [3]; 16% in assay [4]; 0% in [5]; 24% in assay [6]. In addition, the “%Inh” value in [7] is given as 33%; in [8], 0%; in assay [9] it was 0%; in [10], 0%.

`COC(=O)c1c(-c2ccccc2)c2cc(C)ccc2c(=O)n1Cc1ccccc1`: the “%Inh” value is given as 0% in [1]; 0% in assay [2]; 7% in assay [3]; 0% in assay [4]; 0% in assay [5]; 0% in [6]. Also, the “%Inh” value is on record as 0% in assay [7], 0% in assay [8], 3% in assay [9] and 0% in assay [10].

`CN1C(=O)C(Nc2cc(Cl)c(O)c(Cl)c2)=C(c2ccc(Cl)cc2)C1=O` [SB-404321]: the “%Inh” value is 0% in assay [1]; 0% in [2]; 0% in assay [3]; 0% in assay [4]; 0% in [5]; 3% in [6]. The “%Inh” value in assay [7] is on record as 16%; in assay [8] it was 0%; in [9], 0%; in assay [10] it was 0%.

As for `O=C(Nc1n[nH]c2nc(-c3ccccc3)c(Cl)cc12)C1CC1` [SB-734909], the “%Inh” value is on record as 7% in assay [1]; 0% in assay [2]; 7% in assay [3]; 8% in [4]; 0% in assay [5]; 0% in [6]. Further, the “%Inh” value in assay [7], in [8], in [9] and in [10] was 0% each time.

Turning to `OCCCNc1nccc(-c2c(-c3cccc(C(F)(F)F)c3)nn3cc(C(F)(F)F)ccc23)n1` [GW630813], the “%Inh” value in assay [1] came out at 0%; in assay [2], 0%; in [3], 0%; in assay [4], 0%; in assay [5], 0%; in assay [6] it was 68%. Besides, the “%Inh” value in assay [7] was 43%; in assay [8] it was 0%; in assay [9] it was 0%; in assay [10], 0%.

As to `Cc1cccc(-c2nc(Nc3ccc4c(cnn4C)c3)c3ccccc3n2)n1` [GW876731], the “%Inh” value in [1] amounted to 64%; in assay [2], 0%; in assay [3] it was 2%; in assay [4], 0%; in assay [5], 0%; in assay [6] it was 8%. For the same molecule, the “%Inh” value in [7] is reported as 4%; in assay [8] it was 21%; in assay [9], 0%; in assay [10], 20%.

For the molecule `CCS(=O)(=O)c1ccc(OC)c(Nc2ncc(-c3ccc(F)cc3)o2)c1.Cl` [GW591947], the “%Inh” value was 0% in assay [1]; 0% in assay [2]; 0% in [3]; 0% in assay [4]; 0% in [5]; 1% in [6]. Moreover, the “%Inh” value in assay [7] is reported as 15%; in assay [8], 0%; in assay [9], 0%; in assay [10] it was 9%.

Take `CN1C(=O)C(Nc2ccccc2)=C(c2ccccc2)C1=O` [SB-300079]: the “%Inh” value is 8% in assay [1]; 0% in [2]; 0% in assay [3]; 0% in [4]; 0% in assay [5]; 0% in assay [6]. Moreover, the “%Inh” value in assay [7] came to 25%; in [8], 0%; in assay [9], 0%; in assay [10], 0%.

Regarding `Cc1nc(N(C)[C@H]2CN(C(=O)CC#N)CC[C@H]2C)c2cc[nH]c2n1`, the “%Inh” value in assay [1] is given as 8%; in [2], 8%; in assay [3], 15%; in [4], 0%; in assay [5], 5%; in assay [6], 0%. For the same molecule, the “%Inh” value in assay [7] stood at 0%; in assay [8], 0%; in [9] it was 1%; in assay [10], 3%.

With `COC(=O)c1c(-c2ccccc2)c2cc(Br)ccc2c(=O)n1Cc1ccc(S(C)(=O)=O)cc1`, the “%Inh” value in assay [1] stood at 0%; in assay [2], 15%; in [3] it was 0%; in assay [4], 0%; in [5] it was 0%; in [6], 12%. Further, the “%Inh” value in assay [7] is 8%; in assay [8] it was 14%; in assay [9], 28%; in assay [10], 0%.

As for `COc1ccc(-c2cc3c(C)nc(N)nc3n([C@H]3CC[C@H](OCCO)CC3)c2=O)cn1`, the “%Inh” value in assay [1] was 9%; in assay [2], 4%; in assay [3] it was 0%; in [4] it was 0%; in [5], 0%; in assay [6], 0%. The “%Inh” value in assay [7] amounted to 0%; in [8], 6%; in assay [9], 0%; in [10], 1%.

Turning to `CC(C)(C)c1ccc(C(=O)Nc2cn3cc(-c4ccccc4)ccc3n2)cc1`, the “%Inh” value in [1] turned out to be 0%; in assay [2] it was 5%; in assay [3], 0%; in [4], 0%; in assay [5], 5%; in assay [6], 25%. The “%Inh” value in assay [7], in assay [8], in assay [9] and in [10] was 0% each time.

On to `CCC(=O)c1c(-c2ccccc2)c2cc(Cl)ccc2c(=O)n1Cc1cc(S(C)(=O)=O)n(CC(F)F)n1`, for which the “%Inh” value in [1], in [2], in [3], in assay [4], in [5] and in [6] was 0% each time. Also, the “%Inh” value in [7], in [8], in assay [9] and in assay [10] was 0% in each case.

Consider `COc1cccc(-n2cnc3c(N)ncnc32)c1` [SKF-97416], for which the “%Inh” value came to 22% in [1]; 0% in assay [2]; 3% in assay [3]; 0% in assay [4]; 11% in [5]; 0% in assay [6]. The “%Inh” value in assay [7] worked out at 8%; in assay [8], 1%; in assay [9] it was 0%; in [10], 22%.

With `COc1cc2ncn(-c3cc(OCc4ccncc4)c(C(N)=O)s3)c2cc1OC` [GSK336313], the “%Inh” value is 0% in [1]; 9% in assay [2]; 0% in [3]; 0% in assay [4]; 0% in assay [5]; 0% in assay [6]. Further, the “%Inh” value in assay [7] worked out at 20%; in assay [8], 0%; in assay [9] it was 1%; in assay [10] it was 0%.

`CCc1ccc(-c2ccc3c(c2)-c2nn(C)cc2S(=O)(=O)N3C)cc1`: the “%Inh” value is on record as 0% in [1]; 0% in assay [2]; 21% in assay [3]; 1% in assay [4]; 0% in assay [5]; 0% in assay [6]. Also, the “%Inh” value in [7] amounted to 0%; in [8] it was 0%; in [9] it was 3%; in assay [10] it was 0%.
